In PubChem BioAssay AID1159580 (chemical genetic matrix, 2015):
Values joined by “and” are separate entries in the source; they are usually repeats but may differ in a detail not shown here. Identical values can stand only once. About 2,000 (36%) of roughly 5,500 compounds were called active. Inconclusive results (about 18%) are left out. No stated cut-off is given here; in the data, active means normalized growth mostly below about 0.91 (no sharp cut-off); inconclusive means no clear call, values can overlap the other calls; inactive means mostly above about 0.92. The list shows a part of the results.

Assay: chemical genetic growth profiling, strain panel (AID 1159580);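 further: tested at 20 µM; growth read once vehicle control cultures reached saturation at 30 °C; 1 = growth at the plate median or of vehicle wells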
Conditions: S. cerevisiae deletion strains, growth OD

Measured: normalized growth

Nc1nc(/C(=C/CC(=O)O)C(=O)N[C@@H]2C(=O)N3C(C(=O)O)=CCS[C@H]23)cs1
inactive: locus YAL013W, strain DEP1, stronger effect = lower value 0.991 | locus YAL021C, strain ccr4, stronger effect = lower value 1.01 | locus YAL026C, strain drs2, stronger effect = lower value 1.01 | locus YAL030W, strain snc1, stronger effect = lower value 1.02 | locus YBL061C, strain skt5, stronger effect = lower value 1 | locus YBR009C, strain hhf1, stronger effect = lower value 1.02 | locus YBR021W, strain FUR4, stronger effect = lower value 0.982 | locus YBR023C, strain chs3, stronger effect = lower value 1.01 | locus YBR171W, strain sec66, stronger effect = lower value 1.04 | locus YBR229C, strain ROT2, stronger effect = lower value 0.971 | locus YBR231C, strain swc5, stronger effect = lower value 1.01 | locus YBR279W, strain paf1, stronger effect = lower value 1 | locus YCL011C, strain gbp2, stronger effect = lower value 1 | locus YCL016C, strain dcc1, stronger effect = lower value 0.99 | locus YCL029C, strain bik1, stronger effect = lower value 0.988 | locus YCL061C, strain MRC1, stronger effect = lower value 1.01 | locus YCL069W, strain vba3, stronger effect = lower value 1 | locus YCR088W, strain abp1, stronger effect = lower value 1.01 | locus YDL005C, strain med2, stronger effect = lower value 1.01 | locus YDL035C, strain GPR1, stronger effect = lower value 1.01 | locus YDL040C, strain nat1, stronger effect = lower value 0.997 | locus YDL074C, strain BRE1, stronger effect = lower value 1.02 | locus YDL101C, strain DUN1, stronger effect = lower value 0.989 | locus YDL134C, strain PPH21, stronger effect = lower value 0.988 | locus YDL185W, strain tfp1, stronger effect = lower value 0.99 | locus YDL192W, strain arf1, stronger effect = lower value 0.983 | locus YDR001C, strain nth1, stronger effect = lower value 1.02 | locus YDR069C, strain doa4, stronger effect = lower value 1.01 | locus YDR101C, strain arx1, stronger effect = lower value 0.99 | locus YDR137W, strain rgp1, stronger effect = lower value 1.01 | locus YDR150W, strain NUM1, stronger effect = lower value 0.998 | locus YDR159W, strain sac3, stronger effect = lower value 1.02 | locus YDR162C, strain NBP2, stronger effect = lower value 1 | locus YDR195W, strain ref2 1.01 | locus YDR297W, strain sur2, stronger effect = lower value 1.01 | locus YDR318W, strain mcm21, stronger effect = lower value 0.996 | locus YDR334W, strain swr1, stronger effect = lower value 0.993 | locus YDR335W, strain msn5, stronger effect = lower value 1.01 | locus YDR388W, stronger effect = lower value 0.992 | locus YDR392W, strain spt3, stronger effect = lower value 1.01 | locus YDR502C, strain sam2, stronger effect = lower value 0.992 | locus YEL003W, strain gim4, stronger effect = lower value 1.01 | locus YEL037C, strain rad23, stronger effect = lower value 1 | locus YEL061C, strain CIN8 (second series), stronger effect = lower value 1 | locus YEL061C, strain CIN8, stronger effect = lower value 0.995 | locus YER015W, strain faa2, stronger effect = lower value 1 | locus YER016W, strain bim1, stronger effect = lower value 0.998 | locus YER110C, stronger effect = lower value 0.978 | locus YER111C, strain swi4, stronger effect = lower value 1.01 | locus YER155C, strain BEM2 (second series), stronger effect = lower value 1.03 | locus YER155C, strain BEM2, stronger effect = lower value 1.04 | locus YER167W, strain BCK2, stronger effect = lower value 0.985 | locus YFR010W, strain ubp6, stronger effect = lower value 1 | locus YGL078C, strain dbp3, stronger effect = lower value 0.995 | locus YGL086W, strain mad1, stronger effect = lower value 0.991 | locus YGL167C, strain pmr1, stronger effect = lower value 1 | locus YGL173C, strain kem1, stronger effect = lower value 1.02 | locus YGL227W, strain vid30, stronger effect = lower value 1.01 | locus YGL240W, strain doc1, stronger effect = lower value 1.01 | locus YGL248W, strain PDE1, stronger effect = lower value 0.978 | locus YGL253W, strain hxk2, stronger effect = lower value 1 | locus YGR078C, strain PAC10, stronger effect = lower value 1.03 | locus YGR135W, strain pre9, stronger effect = lower value 0.991 | locus YGR229C, strain SMI1, stronger effect = lower value 0.935 | locus YGR252W, strain gcn5, stronger effect = lower value 1.04 | locus YHR013C, strain ard1, stronger effect = lower value 0.997 | locus YHR027C, strain rpn1, stronger effect = lower value 1.01 | locus YHR030C, strain SLT2, stronger effect = lower value 0.99 and 0.989 | locus YHR079C, strain IRE1 (second series), stronger effect = lower value 0.998 | locus YHR079C, strain IRE1, stronger effect = lower value 0.974 | locus YHR094C, strain hxt1, stronger effect = lower value 0.99 | locus YHR129C, strain ARP1, stronger effect = lower value 0.989 | locus YHR142W, strain chs7, stronger effect = lower value 1.02 | locus YHR200W, strain rpn10, stronger effect = lower value 0.992 | locus YIL066C, strain RNR3, stronger effect = lower value 0.993 | locus YIL073C, strain SPO22, stronger effect = lower value 1.03 | locus YIL125W, strain kgd1, stronger effect = lower value 0.994 | locus YIR030C, strain dcg1, stronger effect = lower value 0.987 | locus YJL092W, strain hpr5, stronger effect = lower value 1 | locus YJL095W, strain BCK1 (second series), stronger effect = lower value 1.01 | locus YJL095W, strain BCK1, stronger effect = lower value 0.997 and 1.01 | locus YJL115W, strain asf1, stronger effect = lower value 1.03 | locus YJL129C, strain trk1, stronger effect = lower value 1.01 | locus YJL134W, strain LCB3, stronger effect = lower value 0.993 | locus YJL154C, strain vps35, stronger effect = lower value 1.01 | locus YJL164C, strain tpk1, stronger effect = lower value 0.988 | locus YJL166W, strain qcr8, stronger effect = lower value 1.02 | locus YJL168C, strain set2, stronger effect = lower value 0.99 | locus YJL187C, strain SWE1 (second series), stronger effect = lower value 0.989 | locus YJL187C, strain SWE1, stronger effect = lower value 1.01 | locus YJR043C, strain POL32, stronger effect = lower value 0.981 | locus YJR066W, strain TOR1, stronger effect = lower value 0.949
